PI5P4K alpha inh: qHTS for Inhibitors of phosphatidylinositol 5-phosphate 4-kinase (PI5P4K). 1.2% of 330,000 active. max response, %. PI5P4Kalpha enzyme, ADP-Glo luminescence, 60 min; active compounds read low. Phosphatidylinositol 5-phosphate 4-kinase type-2 alpha (Homo sapiens), P48426; active means max response of -50% or lower; inconclusive means between -30% and -50%; inactive means -30% or higher; further: value at the top dose of about 77 µM; on the % scale 0 is the no-effect control and ±100 the full control effect
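Enzyme plus substrate dispensed, test compounds pinned in, then ATP (5 microM final) added. After 60 min at RT, ADP-Glo reagent 1 for 45 min and reagent 2 for 30 min preceded luminescence imaging.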
ALOX12 inh: Primary qHTS assay for inhibitors of human arachidonate 12S-lipoxygenase (ALOX12): Round 2. Polyunsaturated fatty acid lipoxygenase ALOX12 (Homo sapiens), P18054. 1.1% of 580,000 active. purified 12hLO, xylenol orange hydroperoxide absorbance. Potency, µM (doses to about 108 µM), for inactives: at the top dose activity change, negative = inhibition, usual class: inhibitors; further: potency means the concentration at half of the fitted maximal effect; on the % scale 0 is the no-effect control and ±100 the full control effect
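Hydroperoxide product was detected by ferrous iron/xylenol orange as the 573 to 405 nm absorbance ratio. Arachidonic acid at 40 uM (final) was turned over for 30 min at room temperature by 150 nM human 12hLO, pH 7.0 Hepes buffer, after 15 min compound preincubation.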
POLK inh: qHTS for Inhibitors of Polymerase Kappa. purified Pol kappa, fluorescent DNA synthesis assay, 10 min. 0.53% of 400,000 active. Potency, µM (highest dose often 107 µM), without a hit: at the top dose activity, negative = inhibition, hits mostly inhibitors. DNA polymerase kappa (Homo sapiens), Q9UBT6. AID 588579, 2011; further: potency means the concentration at half of the fitted maximal effect; on the % scale 0 is the no-effect control and ±100 the full control effect
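10 nM Pol kappa was preincubated with compounds for 15 min at room temperature. Reaction started with 50 nM (final) substrate. Fluorescence read kinetically at 0 and 10 min.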
POLI inh: qHTS for Inhibitors of Polymerase Iota | DNA polymerase iota (Homo sapiens), Q9UNA4 | Pol iota fluorescent replication assay, 10 min | Potency, µM (doses to about 115 µM), without a hit: at the highest dose activity, negative = inhibition, usual class: inhibitors | 1% of 390,000 active; further: potency means the concentration at half of the fitted maximal effect
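Fluorescent replication assay read twice, at 0 min and 10 min after adding 50 nM (final) substrate. Enzyme (10 nM) and compounds were first incubated 15 min at room temperature; enzyme-free buffer wells were negative controls.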
Pol eta inh: qHTS for Inhibitors of Polymerase Eta. DNA polymerase eta (Homo sapiens), Q9Y253. recombinant Pol eta, fluorescent DNA replication assay. Potency, µM (highest dose often 114 µM), for inactives: at the highest dose activity change, negative = inhibition, hits mostly inhibitors. 1.2% of 390,000 active. AID 588591, 2011; further: potency means the concentration at half of the fitted maximal effect; on the % scale 0 is the no-effect control and ±100 the full control effect
Target sequence (Q9Y253 whole entry, looked up): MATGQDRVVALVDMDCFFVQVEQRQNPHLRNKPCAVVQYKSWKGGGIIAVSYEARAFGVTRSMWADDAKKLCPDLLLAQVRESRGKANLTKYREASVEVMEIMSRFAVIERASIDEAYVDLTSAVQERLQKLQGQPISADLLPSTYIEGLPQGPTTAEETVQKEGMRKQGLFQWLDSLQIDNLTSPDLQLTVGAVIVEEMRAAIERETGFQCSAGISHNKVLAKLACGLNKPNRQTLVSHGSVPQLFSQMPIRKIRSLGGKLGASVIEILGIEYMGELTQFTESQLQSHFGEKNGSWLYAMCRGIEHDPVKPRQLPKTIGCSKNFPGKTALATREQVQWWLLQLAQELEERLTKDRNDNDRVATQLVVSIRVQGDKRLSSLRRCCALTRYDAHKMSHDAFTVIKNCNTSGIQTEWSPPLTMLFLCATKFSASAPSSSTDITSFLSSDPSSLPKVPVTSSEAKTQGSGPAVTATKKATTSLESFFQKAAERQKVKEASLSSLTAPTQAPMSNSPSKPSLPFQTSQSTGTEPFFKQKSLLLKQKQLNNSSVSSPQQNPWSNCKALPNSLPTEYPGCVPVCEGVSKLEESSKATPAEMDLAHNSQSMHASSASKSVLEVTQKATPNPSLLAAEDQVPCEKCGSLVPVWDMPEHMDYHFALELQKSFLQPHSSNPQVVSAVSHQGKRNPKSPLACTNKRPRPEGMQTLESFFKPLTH
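Pol eta at 10 nM preincubated with compounds 15 min at room temperature; reaction started with fluorescent substrate (50 nM final) and read kinetically at 0 and 10 min.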
POLB inh: qHTS Assay for Inhibitors of DNA Polymerase Beta; Potency, µM (highest dose often 114 µM), for the others: at the top dose activity change, negative = inhibition, usual class: inhibitors; Pol beta primer extension/strand displacement, fluorescence kinetic; 1.3% of 340,000 active; P06746; further: potency means the concentration at half of the fitted maximal effect; on the % scale 0 is the no-effect control and ±100 the full control effect
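10 nM enzyme + cpd, 15 min RT; start with substrate 50 nM final; read 0 min and after 10 min RT. Corrected, normalized data; 4-parameter Hill curve fit.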
Starred values were filed as active, the others as inactive; [ ] = dose if it differs, or a comment. Hits are enriched below; roughly 2.9% of the tested compounds scored in any of these assays. Unless noted, the call rests on the fitted dose curve; in most records, active means well fitted inhibition curve with a large enough effect; inconclusive means small, poorly fitted or top-dose-only effect, or another doubt; inactive means no such curve, though single readings can be large or run the other way.

Screening Cc1ccc(C(NC(=O)C(C)C)c2cc([N+](=O)[O-])c3cccnc3c2O)cc1 (centres undefined) returned PI5P4K alpha inh inconclusive, ALOX12 inh 16µM*, POLK inh -4%, POLI inh 21%, Pol eta inh inconclusive and POLB inh 23%.
`Cc1cc(C)n(-c2ccc(NC3CCCC3)nn2)n1` gave ALOX12 inh 23%.
`CCN(c1ccc(C)c(C)c1)S(=O)(=O)c1ccc2c(c1)CCN2C(=O)CCC(=O)O` gave ALOX12 inh -11%, POLK inh 8%, POLI inh 7%, Pol eta inh -12% and POLB inh 89µM*.
For O=C1N(Cc2ccccc2)CC2(Br)COCOC12O (centres undefined) the results were PI5P4K alpha inh -62*, ALOX12 inh inconclusive, POLK inh -8%, POLI inh -4% and Pol eta inh 2%.
Screening N=C1SC(c2ccccc2)C(=O)N1c1ncc(Cc2ccccc2Cl)s1 (centres undefined) returned PI5P4K alpha inh inconclusive, ALOX12 inh -12%, POLK inh inconclusive, POLI inh inconclusive, Pol eta inh inconclusive and POLB inh 18µM*.
Cc1noc(C)c1-c1cc(N2CCNCC2)ncn1 was read as ALOX12 inh inconclusive and POLK inh 4%[60.1 µM].
Cc1cccc2cc(/C=N/Nc3ccc(C(=O)O)cc3)c(Cl)nc12 was read as PI5P4K alpha inh -7, ALOX12 inh 5%, POLK inh -9%, POLI inh 5%, Pol eta inh inconclusive and POLB inh inconclusive.
CCCC[C@@H]1CCCO[C@@](C(=O)NCc2cc(C)n(C)n2)(C(F)(F)F)C1 was read as PI5P4K alpha inh 0, ALOX12 inh -8%, POLK inh -11%, POLI inh 10% and Pol eta inh -13%.
`CCN(C(=S)Nc1ccc(Oc2ccccc2)cc1)c1ccccc1` gave PI5P4K alpha inh 12, ALOX12 inh 50µM*, POLK inh -11%, POLI inh inconclusive, Pol eta inh -22% and POLB inh -3%[57.1 µM].
`Cc1ccc(N2NC3(CCC(C)CC3)NC2=S)cc1` (centres undefined) gave ALOX12 inh 1.3µM*.
Cc1cccc(OCCCCn2nnc3sc4c(c3c2=O)CCC(C)C4)c1 (centres undefined) was read as ALOX12 inh inconclusive, POLK inh -25%, POLI inh inconclusive and POLB inh 14µM*.
Screening Cc1cc(C(C)(C)C)cc(C)c1Cn1c2[n+](c3ccc(C(F)(F)F)cc31)CCCCC2 returned PI5P4K alpha inh 3, ALOX12 inh 35µM*, POLK inh -7%, POLI inh 52%, Pol eta inh -23% and POLB inh 1%.
Screening N#Cc1nc(-c2ccc(S(=O)(=O)N3CCCC3)cc2)oc1NCc1ccc2c(c1)OCO2 returned ALOX12 inh -21%.
O=C(COC(=O)/C=C/c1ccco1)NCCN1C(=O)CSC1=O was read as PI5P4K alpha inh -8, ALOX12 inh -6%, POLK inh -20%, POLI inh -16% and Pol eta inh 50µM*.
O=C(Nc1ccc(Cl)cc1C(F)(F)F)c1ccc(F)cc1 was read as ALOX12 inh 22%.
Screening CC(=O)Nc1ccc(Nc2nc3c(S(=O)(=O)c4cccc(Cl)c4)nnn3c3ccsc23)cc1 returned ALOX12 inh 1%, POLK inh -1%, POLI inh 6%, Pol eta inh 79µM* and POLB inh 39%.
CC1CCN(c2ccccc2NC(=S)NC(=O)c2cccs2)CC1 was read as PI5P4K alpha inh 35, ALOX12 inh 32µM*, POLK inh -5%, POLI inh 5%, Pol eta inh -4% and POLB inh 4%.
`CCCCC(=O)NC(=S)Nc1ccc(Cl)c(C(=O)O)c1` gave PI5P4K alpha inh -11, ALOX12 inh inconclusive, POLK inh -13%, POLI inh 31%, Pol eta inh 9% and POLB inh 0%.
For COc1ccc(-c2nnc(SCC#CCO)o2)cc1OC the results were PI5P4K alpha inh -56*, ALOX12 inh 0%, POLK inh -3%, POLI inh -7%, Pol eta inh -5% and POLB inh 1%.
Screening CN(C)CC1CCCCCN1 (centres undefined) returned ALOX12 inh 2%.
For Cc1ccc(C(=O)NCc2ccco2)o1 the results were PI5P4K alpha inh -7, ALOX12 inh -14%, POLK inh inconclusive, POLI inh inconclusive, Pol eta inh inconclusive and POLB inh inconclusive.
Screening CC(C)NC(=O)NC(=O)COC(=O)c1cc(-c2cccs2)nc2ccccc12 returned ALOX12 inh -28%.
Cc1cc(C)n(Cc2n[nH]c(=S)n2Cc2ccccc2)n1 was read as PI5P4K alpha inh -2, ALOX12 inh inconclusive, POLK inh 1%, POLI inh -12%, Pol eta inh -12% and POLB inh 29%.
C=C1c2cccc(O)c2C(O)=C2C(=O)[C@@]3(O)C(O)=C(C(N)=O)C(=O)[C@@H](N(C)C)[C@@H]3[C@@H](O)[C@H]12 was read as ALOX12 inh inconclusive and POLK inh 1.8µM*.
`Cc1ccc2c(c1)NC(=O)c1cc(S(=O)(=O)N(C)Cc3ccccc3)c(Cl)cc1O2` gave ALOX12 inh -19%.
`Cc1cc(NC(=O)CN2C(=O)NC(c3ccc(Cl)cc3)C3=C2COC3=O)ccc1Br` (centres undefined) gave ALOX12 inh 8.9µM*.
Screening Cc1ccc(/C=C/C(=O)Nc2nnc(SCc3ccc(C#N)cc3)s2)o1 returned PI5P4K alpha inh -72*, ALOX12 inh -19%, POLK inh inconclusive, POLI inh 40µM*, Pol eta inh inconclusive and POLB inh 21%.
`O=C(/C=C/c1ccccc1Cl)NC1CCCCC1` gave PI5P4K alpha inh -2, ALOX12 inh 26%, POLK inh 2%, POLI inh -3%, Pol eta inh 8% and POLB inh -16%.
`CC(=O)c1c(C)[nH]c(C(=O)C(C)Sc2ccc(F)c(Cl)c2)c1C` (centres undefined) gave ALOX12 inh 45µM*.
`Cn1c(=O)c(C(=O)COC(=O)c2cc(-c3ccco3)nc3ccccc23)c(N)n(CC2CC2)c1=O` gave POLB inh 10µM*.
For COc1ccc(/C=C2\SC(=O)N(CCC(=O)Nc3ccc(S(=O)(=O)Nc4nccs4)cc3)C2=O)cc1 the results were PI5P4K alpha inh -22, ALOX12 inh inconclusive, POLK inh -5%, POLI inh 68%, Pol eta inh -15% and POLB inh 50µM*.
